Data published in PubChem BioAssay (Tox21).
“And” between values parts separate entries of the source, which are not always exact repeats. Equal entries are not always repeated. Results filed as inconclusive are left out. Some compounds were tested as several samples or in several runs, with calls that do not always agree. The source made the active and inactive calls. Unless noted, the call rests on the fitted dose curve; in most records, active means well fitted curve in the direction sought with a large enough effect in the repeat runs; inconclusive means weak or mixed curves; inactive means no such curve, though single readings can be large; an effect the other way counts as inactive or inconclusive.

How the values were obtained:
[1] = A CellTox Green Cytotoxicity Assay to monitor cytotoxicity in HEK293 cells - 32 hour (AID 1224881); further: nearly all actives have a fitted effect of over 40% in size; further: potency means the concentration at half of the fitted maximal effect
Procedure, shortened: (§1)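 Real-time, in one plate: 600 HEK293 cells/well with dead-cell DNA dye, pinned compound after 5 h, 37 C incubation over 40 h; viable cells give no appreciable fluorescence.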

[2] = A CellTox Green Cytotoxicity Assay to monitor cytotoxicity in HepG2 cells - 32 hour (AID 1224883); further: nearly all actives have a fitted effect of over 50% in size; further: potency means the concentration at half of the fitted maximal effect
Procedure, shortened: (§2)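 Cytotoxicity was tracked as dead-cell DNA fluorescence in HepG2 cells treated with test compounds at 37 C; each time-point value comes from one kinetic series spanning 0, 8, 16, 24, 32 and 40 h.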

[3] = A CellTox Green Cytotoxicity Assay to monitor cytotoxicity in HEK293 cells - 8 hour (AID 1224884); further: nearly all actives have a fitted effect of over 35% in size; further: potency means the concentration at half of the fitted maximal effect
Procedure, shortened: as §1

[4] = qHTS RealTime-Glo MT Cell Viability Assay in HepG2 cells - 16 hour (AID 1224885); further: nearly all actives have a fitted effect of over 50% in size; further: potency means the concentration at half of the fitted maximal effect
Procedure, shortened: (§3)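 HepG2 cells were seeded at 600 cells/well together with NanoLuc luciferase and a cell-permeant prosubstrate, preincubated 5 h at 37 C/5% CO2, then pin-dosed with compounds in DMSO. Nonlytic luminescence from viable cells was read at each time point.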

[5] = qHTS RealTime-Glo MT Cell Viability Assay in HEK293 cells - 24 hour (AID 1224886); further: nearly all actives have a fitted effect of over 50% in size; further: potency means the concentration at half of the fitted maximal effect
Procedure, shortened: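 HEK293 cells were seeded at 600 cells/well together with NanoLuc luciferase and cell-permeant prosubstrate, preincubated 5 h at 37 C/5% CO2, then given compound in DMSO by pintool. Luminescence from viable-cell prosubstrate reduction was read repeatedly over 40 h.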

[6] = qHTS RealTime-Glo MT Cell Viability Assay in HEK293 cells - 8 hour (AID 1224887); further: nearly all actives have a fitted effect of over 50% in size; further: potency means the concentration at half of the fitted maximal effect
Procedure, shortened: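 Kinetic, non-lysing viability readout. Seed HEK293 (600/well) with reagent, incubate 5 h at 37 C/5% CO2, pin 23 nL compound in DMSO, incubate at 37 C, read luminescence at 0, 8, 16, 24, 32, 40 h.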

[7] = A CellTox Green Cytotoxicity Assay to monitor cytotoxicity in HEK293 cells - 16 hour (AID 1224888); further: nearly all actives have a fitted effect of over 35% in size; further: potency means the concentration at half of the fitted maximal effect
Procedure, shortened: as §1

[8] = qHTS RealTime-Glo MT Cell Viability Assay in HepG2 cells - 0 hour (AID 1224889); further: nearly all actives have a fitted effect of over 50% in size
Procedure, shortened: as §3

[9] = A CellTox Green Cytotoxicity Assay to monitor cytotoxicity in HepG2 cells - 8 hour (AID 1224890); further: nearly all actives have a fitted effect of over 45% in size; further: potency means the concentration at half of the fitted maximal effect
Procedure, shortened: as §2

[10] = qHTS assay to identify small molecule antagonists of the estrogen receptor alpha (ER-alpha) signaling pathway using the BG1 cell line in the presence of 0.1 nM 17-beta-estradiol - cell viability counter screen (AID 1259241); further: nearly all actives have a fitted effect of over 40% in size
Procedure, shortened: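 CellTiter-Fluor read (30 min, 37C) on ER-alpha/ERE-luc VM7Luc4E2 cells; 22 hr compound treatment; agonist 0.1 nM E2 final; same-well multiplex.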

[11] = qHTS assay to identify small molecule antagonists of the androgen receptor (AR) signaling pathway using the MDA cell line in the presence of 0.5 nM R1881 - cell viability counter screen (AID 1259242); further: nearly all actives have a fitted effect of over 45% in size; further: potency means the concentration at half of the fitted maximal effect
Procedure, shortened: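 Cells seeded at 3,000/well and allowed 5 hr at 37C, 0% CO2 before compound transfer and R1881 (0.5 nM final) addition; 16 hr later, live-cell protease fluorescence indicated cytotoxicity.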

[12] = target: Androgen receptor (Homo sapiens) (UniProt P10275); assay: qHTS assay to identify small molecule antagonists of the androgen receptor (AR) signaling pathway using the MDA cell line in the presence of 0.5 nM R1881 (AID 1259243); further: nearly all actives have a fitted effect of over 50% in size
Procedure, shortened: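 Luminescence from an AR/GR-responsive MMTV-luciferase construct in MDA-kb2 breast carcinoma cells, read 30 min after ONE-Glo, following 16 hr co-treatment with compounds and 0.5 nM R1881.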

[13] = target: Estrogen receptor (Homo sapiens) (UniProt P03372); assay: qHTS assay to identify small molecule antagonists of the estrogen receptor alpha (ER-alpha) signaling pathway using the BG1 cell line in the presence of 0.1 nM 17-beta-estradiol (AID 1259244); further: nearly all actives have a fitted effect of over 50% in size; further: potency means the concentration at half of the fitted maximal effect
Procedure, shortened: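 Luciferase signal from VM7Luc4E2 ERE-reporter cells, co-dosed with test compound and 0.1 nM final 17beta-estradiol for 22 h, read with ONE-Glo.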

[14] = qHTS assay to identify small molecule HDAC inhibitors (AID 1259364);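 further: wild-type HCT-116 cells with endogenous class I/II HDAC activity; top concentration of the series differs between compounds; nearly all actives have a fitted effect of over 45% in size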
Procedure, shortened: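 HCT-116 wt cells, 1,500/well, overnight attach. Compounds (DMSO) 2 h, 37 °C. HDAC-Glo I/II, 30 min RT. Luminescence.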

[15] = qHTS assay to identify small molecule HDAC inhibitors - cell viability counter screen (AID 1259365)
Procedure, shortened: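 To flag cytotoxic hits, 1,500 wild-type HCT-116 cells per well, plated the day before, receive test compounds for 2hr at 37 C before CellTiter-Glo reagent and a luminescence read.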

[16] = qHTS assay to identify small molecule agonists of the sonic hedgehog signaling (Shh) pathway - cell viability counter screen (AID 1259366); further: nearly all actives have a fitted effect of over 50% in size; further: potency means the concentration at half of the fitted maximal effect
Procedure, shortened: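 Fluorescence from CellTiter-Fluor reports live cells in this counter screen. NIH/3T3-derived Gli1-Luc reporter cells receive test compounds for 24hr at 37C; reagent goes in at 23hr.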

[17] = qHTS assay to identify small molecule antagonists of the sonic hedgehog signaling (Shh) pathway - cell viability counter screen (AID 1259367); further: nearly all actives have a fitted effect of over 55% in size; further: potency means the concentration at half of the fitted maximal effect
Procedure, shortened: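 Tox21 library chemicals were tested on a Gli1-Luc NIH/3T3 clone (2,000 cells/well) stimulated by conditioned medium; viability was quantified as fluorescence from CellTiter-Fluor reagent added at 23 hr.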

[18] = qHTS assay to identify small molecule agonists of the sonic hedgehog signaling (Shh) pathway (AID 1259368; calls by dose curve; further: nearly all actives have a fitted effect of over 15% in size; further: potency means the concentration at half of the fitted maximal effect)
Procedure, shortened: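 Following a 24 hr incubation with DMSO-dissolved compounds at 37 C, 5% CO2, Gli1-Luc NIH/3T3-derived cells received luciferase reagent for 30 min at room temperature prior to luminescence measurement.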

[19] = A CellTox Green Cytotoxicity Assay to monitor cytotoxicity in HepG2 cells - 0 hour (AID 1224882); further: nearly all actives have a fitted effect of over 35% in size
Procedure, shortened: as §2

[20] = qHTS assay to identify small molecule phospholipidosis (PLD) inducers (AID 1259344; active means well fitted curve in the direction sought with a large enough effect; an effect the other way counts as inactive or inconclusive)
Procedure, shortened: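 Image-based: LipidTOX Red pit count/intensity per well and per cell; HepG2, 24 h compound at 37 C, PFA fixation, Hoechst counterstain.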
On the % scale 0 is the no-effect control and ±100 the full control effect.

Chain of Androgen receptor (Homo sapiens) (P10275 whole entry, looked up): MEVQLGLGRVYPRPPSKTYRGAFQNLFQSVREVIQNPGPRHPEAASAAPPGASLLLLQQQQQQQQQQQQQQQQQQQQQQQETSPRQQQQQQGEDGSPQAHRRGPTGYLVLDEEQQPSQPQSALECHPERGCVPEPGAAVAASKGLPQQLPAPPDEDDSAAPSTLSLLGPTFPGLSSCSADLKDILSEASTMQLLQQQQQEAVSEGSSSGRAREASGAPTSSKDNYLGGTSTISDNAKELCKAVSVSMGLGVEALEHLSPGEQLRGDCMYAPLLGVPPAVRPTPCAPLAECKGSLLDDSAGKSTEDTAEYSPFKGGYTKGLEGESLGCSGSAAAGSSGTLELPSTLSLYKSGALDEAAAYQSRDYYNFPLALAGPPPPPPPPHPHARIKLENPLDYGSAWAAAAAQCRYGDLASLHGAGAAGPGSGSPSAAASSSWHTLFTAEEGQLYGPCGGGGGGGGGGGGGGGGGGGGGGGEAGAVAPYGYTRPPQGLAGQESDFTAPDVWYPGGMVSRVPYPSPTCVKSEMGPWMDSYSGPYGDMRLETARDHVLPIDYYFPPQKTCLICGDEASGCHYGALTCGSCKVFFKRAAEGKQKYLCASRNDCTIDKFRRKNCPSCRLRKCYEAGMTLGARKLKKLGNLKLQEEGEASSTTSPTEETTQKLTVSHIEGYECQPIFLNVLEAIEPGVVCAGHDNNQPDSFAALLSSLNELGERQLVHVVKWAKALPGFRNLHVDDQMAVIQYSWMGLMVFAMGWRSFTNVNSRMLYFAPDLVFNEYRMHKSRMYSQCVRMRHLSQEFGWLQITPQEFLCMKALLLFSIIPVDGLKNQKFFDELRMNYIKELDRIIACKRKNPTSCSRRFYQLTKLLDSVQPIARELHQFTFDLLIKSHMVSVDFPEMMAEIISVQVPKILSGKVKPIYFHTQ
Chain of Estrogen receptor (Homo sapiens) (P03372 whole entry, looked up): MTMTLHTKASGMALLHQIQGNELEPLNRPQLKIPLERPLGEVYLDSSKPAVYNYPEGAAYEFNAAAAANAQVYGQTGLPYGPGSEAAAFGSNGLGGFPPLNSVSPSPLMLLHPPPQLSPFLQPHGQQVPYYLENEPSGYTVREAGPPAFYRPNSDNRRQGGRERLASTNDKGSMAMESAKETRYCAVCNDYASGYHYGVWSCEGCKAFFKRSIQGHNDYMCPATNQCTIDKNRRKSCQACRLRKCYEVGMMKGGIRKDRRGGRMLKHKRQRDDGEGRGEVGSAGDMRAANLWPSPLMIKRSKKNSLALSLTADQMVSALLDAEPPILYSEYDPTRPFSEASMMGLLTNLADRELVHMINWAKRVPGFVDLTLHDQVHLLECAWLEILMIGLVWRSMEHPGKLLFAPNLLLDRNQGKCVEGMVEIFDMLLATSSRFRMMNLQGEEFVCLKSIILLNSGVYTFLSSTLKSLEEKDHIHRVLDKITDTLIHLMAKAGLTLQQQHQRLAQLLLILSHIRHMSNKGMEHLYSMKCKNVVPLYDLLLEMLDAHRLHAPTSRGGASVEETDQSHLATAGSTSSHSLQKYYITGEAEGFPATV

CC(C)(C)NSc1nc2ccccc2s1
inactive: Potency [1] | Potency [2] | Potency [3] | Potency [4] | Potency [5] | Potency [6] | Potency [7] | Potency [8] | Potency [9] | Potency [10] | Potency [11] | Potency [12] | Potency [13] | Potency [14] | Potency [15] | Potency [16] | Potency [17] | Potency [18]

CCC(C)n1ncn(-c2ccc(N3CCN(c4ccc(OC[C@H]5CO[C@](Cn6cncn6)(c6ccc(Cl)cc6Cl)O5)cc4)CC3)cc2)c1=O (some centres undefined)
inactive: Potency [1] | Potency [19] | Potency [7] | Potency [8] | Potency [9] | Potency [10] | Potency [11] | Potency [14] | Potency [15] | Potency [16] | Potency [17] | Potency [18]

CCCC[P+](C)(CCCC)CCCC
active: Potency [18] 19.6 µM
inactive: Potency [1] | Potency [2] | Potency [3] | Potency [4] | Potency [6] | Potency [7] | Potency [8] | Potency [9] | Potency [10] | Potency [11] | Potency [13] | Potency [14] | Potency [15] | Potency [16] | Potency [17]

O=S(=O)(O)c1ccc(Nc2nc(Nc3ccc(/C=C/c4ccc(Nc5nc(Nc6ccc(S(=O)(=O)O)cc6)nc(N(CCO)CCO)n5)cc4S(=O)(=O)O)c(S(=O)(=O)O)c3)nc(N(CCO)CCO)n2)cc1
inactive: Potency [1] | Potency [2] | Potency [3] | Potency [4] | Potency [5] | Potency [6] | Potency [7] | Potency [8] | Potency [9] | Potency [11] | Potency [12] | Potency [13] | Potency [14] | Potency [15] | Potency [17] | Potency [18]

CCOc1ccc2ccccc2c1C(=O)N[C@@H]1C(=O)N2[C@@H]1SC(C)(C)[C@@H]2C(=O)O
inactive: Potency [1] | Potency [2] | Potency [3] | Potency [4] | Potency [5] | Potency [6] | Potency [7] | Potency [8] | Potency [10] | Potency [11] | Potency [12] | Potency [13] | Potency [20] | Potency [14] | Potency [15] | Potency [16] | Potency [17] | Potency [18]

CCN(CC)C(=O)c1cc(S(=O)(=O)Cc2ccccc2)c(N2CCC(c3ccccc3)CC2)cc1N(CC)CCN(C)C
inactive: Potency [19] | Potency [8] | Potency [10] | Potency [13] | Potency [20] | Potency [14] | Potency [15] | Potency [18]
active: Potency [1] 19.3 µM | Potency [4] 19.3 µM | Potency [5] 13.6 µM | Potency [6] 17.2 µM | Potency [9] 19.3 µM | Potency [17] 9.58 µM

CCOC(=O)NNc1ccc(N(CC)CC(C)O)nn1 (centres undefined)
inactive: Potency [1] | Potency [2] | Potency [3] | Potency [4] | Potency [5] | Potency [6] | Potency [7] | Potency [9] | Potency [10] | Potency [11] | Potency [13] | PLD induction [20] -4.24% [at 7.66 µM] | Potency [14] | Potency [15] | Potency [16] | Potency [17] | Potency [18]

Nc1cc(Cl)c(O)c(Cl)c1
active: Potency [6] 43.6 µM
inactive: Potency [1] | Potency [2] | Potency [3] | Potency [4] | Potency [7] | Potency [8] | Potency [9] | Potency [10] | Potency [11] | Potency [12] | Potency [13] | Potency [15] | Potency [18]

CCCCCCCCCCCCCC[N+](C)(C)Cc1ccccc1
active: Potency [1] 39.5 µM and 19 µM and 17.8 mM | Potency [2] 35.2 µM and 15.1 µM and 14.1 mM | Potency [3] 55.8 µM and 21.3 µM and 20 mM | Potency [4] 49.7 µM and 21.3 µM and 17.8 mM | Potency [5] 5.58 µM and 6.74 µM and 5.01 mM | Potency [6] 49.7 µM and 20 mM | Potency [7] 44.3 µM and 23.9 µM and 20 mM | Potency [9] 26.8 µM and 20 mM | Potency [11] 49.3 µM | Potency [13] 27.7 µM and 15.8 mM | Potency [16] 24.7 µM
27.7 µM (active) and inactive: Potency [17]
inactive: Potency [8] | Potency [10] | Potency [20] | Potency [14] | Potency [15] | Potency [18]

CC(C)(C)c1ccc(C(O)CCCN2CCC(C(O)(c3ccccc3)c3ccccc3)CC2)cc1 (centres undefined)
inactive: Potency [8] | Potency [20] | Potency [14] | Potency [17] | Potency [18]
active: Potency [1] 8.49 µM | Potency [2] 5.35 µM | Potency [3] 21.3 µM | Potency [4] 7.56 µM | Potency [5] 5.35 µM | Potency [6] 8.49 µM | Potency [7] 13.4 µM | Potency [9] 15.1 µM | Potency [11] 16.8 µM | Potency [16] 26.6 µM

CCC(=O)C(=O)CC
inactive: Potency [1] | Potency [2] | Potency [3] | Potency [4] | Potency [6] | Potency [7] | Potency [8] | Potency [9] | Potency [10] | Potency [11] | Potency [14] | Potency [15] | Potency [16] | Potency [17] | Potency [18]

O=C(O)Cc1ccccc1Nc1c(Cl)cccc1Cl
inactive: Potency [1] | Potency [2] | Potency [3] | Potency [4] | Potency [5] | Potency [6] | Potency [7] | Potency [8] | Potency [9] | Potency [10] | Potency [11] | Potency [12] | Potency [13] | Potency [20] | Potency [14] | Potency [15] | Potency [16] | Potency [17] | Potency [18]

O=c1[nH]c2ccccc2n1CCCN1CCN(C(c2ccccc2)c2ccccc2)CC1
inactive: Potency [1] | Potency [19] | Potency [3] | Potency [7] | Potency [8] | Potency [10] | Potency [11] | Potency [14] | Potency [15] | Potency [18]
active: Potency [5] 19 µM | Potency [6] 21.3 µM
